Reference: PubChem BioAssay AID651789 (National Center for Advancing Translational Sciences (NCATS), 2012)
Results filed as inconclusive are left out. The source made the active and inactive calls. The call rests on the fitted dose curve; in most records, active means well fitted inhibition curve with a large enough effect; inconclusive means small, poorly fitted or top-dose-only effect; inactive means no such curve, though single readings can be large or run the other way.

Test: Acumen qHTS Assay for Inhibitors of the mTORC1 Signaling Pathway in WT MEF Cells: Hit Validation; further: nearly all actives have a fitted effect of over 60% in size;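 on activity change, negative = inhibition: phospho-rpS6 Ser235/236 immunofluorescence normalised to propidium iodide cell stain; percent of cells above a cutoff set by 7.5 nM rapamycin treated wells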
Settings: Acumen imaging; series mostly up to 37.3 µM; activity change, negative = inhibition: at the top concentration
Method in brief: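 Read-out is immunofluorescent phospho-rpS6 (Ser235/236) normalised to PI-stained cell number, reported as % active cells using a 7.5 nM rapamycin threshold. Cells: WT or Tsc2-/-, p53-/- MEFs, compound-exposed 24 h at 37C; PI count also tracks viability.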
Potency means the concentration at half of the fitted maximal effect.

Activity change, negative = inhibition, inactive:
COc1ccc(NC(=O)C(NC(=O)/C=C\c2ccc3c(c2)OCO3)c2ccccc2)cc1 (stereo not given) -25.3%
COc1ccc(Cn2c(C(=O)O)c(CNCc3ccc(SC)cc3)c3ccc(OC)cc32)cc1 -3.13%
Cc1ccc(NC(=O)CSc2nc(-c3ccco3)cc(C(F)(F)F)n2)cc1C -11.8%
CC(C)(C)c1ccc(-c2nc(S(=O)(=O)c3ccccc3)c(N3CCOCC3)o2)cc1 1.46%
Cc1ccc(-c2nnn(CC(=O)N(CC(=O)NCCC(C)C)c3ccc(F)cc3)n2)cc1 53.9%
CCOCc1cc(CN2CCN(c3ccccc3OC)CC2)c(O)c2ncccc12 3.82%
CN(C)c1ccc(Nc2nc3ccccc3n3nnnc23)cc1 46.5%
CC(C(=O)NCc1cccc(Br)c1)n1ncn2cccc2c1=O (stereo not given) 4.58%
CCc1ccc(OCC(=O)Nc2ccc3oc(-c4ccc(OC)cc4)nc3c2)cc1 7.42%
CCOc1cc(CNCCSc2nnnn2C)cc(Cl)c1OCc1ccc(Cl)cc1 6.82%
O=C(CCn1cnc2onc(-c3ccc(F)cc3)c2c1=O)Nc1ccc(F)c(Cl)c1 -9.16%
CCc1ccc(NC(=O)CSc2nccn2C2CCCC2)cc1 17.4%
Cc1cccc(Cn2cc(C(=O)Nc3ccc(F)c(C(F)(F)F)c3)ccc2=O)c1 0.763%
O=C(CS(=O)(=O)c1cccc2nsnc12)NCc1ccc(Cl)cc1 44.4%
CCOc1ccc(Nc2nc(-c3cccc(Cl)c3)c3c(n2)-c2ccccc2OC3)cc1 -3.01%
CC(C)(C)c1ccc(C2NC(=O)c3n[nH]c(-c4cccs4)c32)cc1 (stereo not given) 40.3%
Cc1cccc(-c2nc3c(cnn3-c3ccccc3)c(=O)n2-c2ccc(Br)cc2)c1 -27.2%
O=C(NCCN1CCN(c2cccc(Cl)c2)CC1)Nc1ccccc1C(F)(F)F 59.5%
CCOc1ccccc1NC(=O)CSc1cc(=O)n(CC)c2ccccc12 4.58%
CCCCN1C(=O)C(O)(c2c(C)[nH]c3ccccc23)c2cc(Br)ccc21 (stereo not given) -22%
Cc1ccc(NC(=O)c2c(C)oc3ccc(O)c(CN(C)Cc4ccccc4)c23)c(C)c1 18.5%
Cc1nn(CC(=O)NCc2ccccc2Cl)c(=O)c2cccn12 -4.58%
Cc1cc(C)c(-c2n[nH]c3c2C(c2ccccc2F)N(Cc2ccco2)C3=O)c(O)c1 (stereo not given) -26.6%
CCc1ccc(-c2nc(CSCC(=O)NCc3ccc(C)cc3)c(C)o2)cc1 34.2%
Cc1ccc(-c2cc(C(=O)N3CCN(c4ccccc4)CC3)c3ccccc3n2)cc1C -2.1%
COc1ccccc1NC(=O)C1=C(C)Nc2nc(SCc3ccccc3)nn2C1c1cccs1 (stereo not given) -3.05%
COc1ccc(CCNC(=O)C(C)n2nc(C)c3sc4ccccc4c3c2=O)c(OC)c1 (stereo not given) 31%
COc1ccc(Cl)cc1NC(=O)CSc1nc(-c2ccco2)cc(C(F)(F)F)n1 1.41%
Cc1cccc(Nc2nnc(-c3ccc(C)c(S(=O)(=O)N4CCN(C)CC4)c3)c3ccccc23)c1 46.8%
COc1ccc(S(=O)(=O)N(CCc2ccccc2)CC(=O)Nc2cccc(OC)c2)cc1 3.05%
Brc1ccc(Nc2c3c(nc4nncn24)CCC3)cc1 3.82%
COc1cc(C)ccc1OCCn1c(-c2ccc(Cl)cc2)nc2ccccc2c1=O 25.2%
CS(=O)(=O)CCNCc1ccc(-c2ccc3ncnc(Nc4ccc(OCc5cccc(F)c5)c(Cl)c4)c3c2)o1 1.69%
CCc1ccc(CN(Cc2ccco2)C(=O)c2cc(-c3ccc(C)c(F)c3)on2)cc1 46.8%

Potency, active:
CCS(=O)(=O)c1ncc(Cl)c(C(=O)N2CCN(c3cccc(Cl)c3)CC2)n1 2610 nM
CC(C)CS(=O)(=O)c1oc(-c2ccc(F)cc2)nc1S(=O)(=O)c1ccccc1 585 nM
CCOc1ccc(N(Cc2ccccc2)C(=O)c2nc(S(C)(=O)=O)ncc2Cl)cc1 2070 nM
CC1C(=O)N2CCCc3cc(S(=O)(=O)Nc4ccc(Br)cc4F)cc1c32 (stereo not given) 2070 nM
Cc1ccc(C)c(NC(=O)c2nc(S(=O)(=O)Cc3ccc(F)cc3)ncc2Cl)c1 2330 nM
CCN(CC)CCOC(=O)c1ccc(NC(=O)c2nn(-c3ccc(C)cc3)c(=O)c3c2c2ccccc2n3C)cc1 1170 nM
